Here are results for 40 molecules from PubChem BioAssay (NCI).

About 83,000 compounds went through this panel and 20% of them were active in at least one assay; those are over-represented in the sample as a whole.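 Growth was measured after 48 h exposure to one concentration of compound in 96-well plates. Values under 10 count as active.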 Unmarked numbers belong to inactive results. Activity calls are given as the source filed them.

The test system of this experiment is SK-MEL-5 melanoma. The experiment is described as follows: NCI-60 one-dose screen, 48 h (100 = growth as untreated, 0 = no growth, -100 = all killed). The conditions noted are these: 10 µM unless noted. As to the method: Growth inhibition of the SK-MEL-5 human tumor cell line is measured as a screen for anti-cancer activity. Cells are grown in 96 well plates and exposed to the test compound for 48 hours. Compounds are tested at a single concentration, which is 10^-5 M for most compounds. The reported endpoint is percent growth (GI% or GIPRCNT), where numbers from 0 - 100% represent growth inhibition, and numbers from -100% - 0 represent cell death. For example, a value of 40 represents 60% growth inhibition. A value of 0 means no net growth occurred over the course of the experiment. A value of -40 indicates 40% of cells at the beginning of the experiment died by the end of the experiment. A value of -100 means all cells are dead at the end of the experiment.
NCI-60 Human Tumor Cell Lines Screen was performed using the standard one-dose NCI protocol, which is described in more detail at https://dtp.cancer.gov/discovery_development/nci-60/default.htm.
Compounds with GIPRCNT values below 10 were considered active. Activity score was based on GIPRCNT using the following formula: […]
Score is 0 for GIPRCNT values of 100 or above, 50 for GIPRCNT values of 0, and 100 for GIPRCNT values of -100.
On to `COc1ccc(-c2nc(SCC(=O)Nc3ccc(C(C)=O)cc3)[nH]c(=O)c2C#N)cc1`, for which the growth is 100%. For the molecule `COc1ccc(C(=O)/C=C/c2cc(-c3cc(OC)c(OC)c(OC)c3)n[nH]2)cc1OC`, the growth is 12.3%.

Turning to `O=C1/C(=C\c2ccco2)SC(=S)N1CCc1ccc(O)cc1`, the growth was 97.4%.

With `COC(=O)[C@]12CC[C@@H](C)[C@H](C)[C@@H]1C1=CC[C@@H]3[C@@]4(C)C[C@@H](OC(C)=O)[C@H](O)[C@@](C)(CO)[C@@H]4[C@H](O)C[C@@]3(C)[C@]1(C)CC2`, the growth was -98.5% (active).

Regarding `C=C(C)[C@@H]1CC[C@]2(C=NCCCNCCCCNCCCN)CC[C@]3(C)[C@H](CC[C@@H]4[C@@]5(C)CCCNC(C)(C)[C@@H]5CC[C@]43C)[C@@H]12`, the growth was 96%.

Turning to `Fc1ccc2c(c1)c(-c1nc(-c3c[nH]c4ncccc34)cs1)cn2CCCN1CCCCC1`, the growth was -52% (active). For the molecule `CSc1ccc(N(C)c2nc(C)nc3c2CCC3)cc1`, the growth is -38.2% (active).

Consider `CCN1CCN(C(=O)[C@@]2(C)CC[C@]3(C)CC[C@]4(C)C(=CC(=O)[C@@H]5[C@@]6(C)CC[C@H](OC7C[C@@H](O)[C@@H](O)C(C)O7)C(C)(C)[C@@H]6CC[C@]54C)[C@@H]3C2)CC1` (stereo not given in full), for which the growth was -5.54% (active). To `C/C(=C(/c1ccccc1)c1ccc(N2C(=O)c3cccc4c(NCc5ccccc5)ccc(c34)C2=O)cc1)c1ccccc1` belongs 99.3%. To `COc1ccc2c(c1)c1nc3cc(C)c(C)cc3nc1n2CCN(C)C` belongs 45.3%; to `COc1ccc2c(c1)C/C(=C\c1cc(-c3ccc4c(c3)OCO4)n[nH]1)C2=O`, 88.5%.

For the molecule `CN1CCN(CCOc2ccc(-c3cnc4c(-c5ccccc5F)cnn4c3)cc2)CC1`, the growth was 35%. For the molecule `COc1cccc(-c2nn(-c3ccccc3)cc2-c2ccnc(NCCCNS(=O)(=O)c3ccc(Br)cc3)c2)c1`, the growth was 39.9%. To `O=c1[nH]c(=S)[nH]c2nc[nH]c12` belongs 110%. The same measure for `CC(C)(C)c1nc(-c2ccc(O)c(O)c2)cs1`: 54.4%; for `Cc1cc(Cl)nc(N(CCNc2ccnc3cc(Cl)ccc23)Cc2ccco2)n1`: 42.9%; for `c1ccc2[nH]c(-c3ccc(Nc4nc(N5CCCCC5)nc(N5CCOCC5)n4)cc3)nc2c1`: -90.7% (active).

Consider `OCCNc1nc(Nc2ccc(Cl)c(Cl)c2)nc2ccccc12`, for which the growth was 34%. To `O=C1c2ccccc2NC(c2cn(-c3ccccc3)nc2-c2cccs2)N1Cc1ccccc1` (stereo not given) belongs 80.9%; to `Nc1c(Cl)cc(N=Nc2ccccc2)cc1Cl`, 94.3%; to `C[C@H]1[C@@H]2[C@H]3CC[C@@H]4[C@@]5(C)Cc6c([nH]c7ccccc67)C(C)(C)[C@@H]5CC[C@@]4(C)[C@]3(C)CC[C@]23CO[C@]1(C)[C@@H](C(=O)/C=C/c1ccccn1)C3`, 88.5%. To `CC1(C)C(=O)/C(=C\c2cccnc2)C[C@]2(C)[C@H]3CC[C@@H]4[C@@H](C(=O)/C=C/c5ccncc5)CC[C@@]4(C)[C@]3(C)CC[C@@H]12` belongs -10.9% (active). The same measure for `NNC(=O)c1nc2ccccc2[nH]1`: 103%; for `CC(Cc1ccco1)C(=O)NC(N)=O` (stereo not given): 98.6%; for `Cc1cccc(C)c1NC(=O)CSC(=S)N1CCCCC1`: 112%.

Regarding `CN1CCN(CC#CCn2c3c(c4ccccc42)C[C@]2(C)[C@H]4CC[C@@H]5[C@H]6[C@H]7OC(=O)[C@@]6(CCC7(C)C)CC[C@@]5(C)[C@]4(C)CC[C@H]2C3(C)C)CC1`, the growth is 93.3%. As for `COc1ccc2c(c1)c(-c1nc(-c3c[nH]c4ncccc34)cs1)cn2C`, the growth is 79.4%.

Consider `O=C1C(Cl)=C(Nc2ccc(S(=O)(=O)c3ccc(NC4=C(Cl)C(=O)c5ccccc5C4=O)cc3)cc2)C(=O)c2ccccc21`, for which the growth was 49.3%. As for `COc1ccc2c(c1)C(Br)=C(CCO)C2c1ccccc1` (stereo not given), the growth was 96.5%. The same measure for `COC(=O)c1cc(=O)nc(N/N=C/c2ccc(C)cc2)s1`: 98.9%; for `Cn1cc(-c2nc(-c3cn(C)c4ncccc34)cs2)c2ccccc21`: 21.9%. For the molecule `NC(=O)NCC1CCCCC1`, the growth was 109%. For the molecule `COC(=O)[C@]12CC[C@@H](C(=O)/C=C/c3cccnc3)[C@@H]1[C@H]1CC[C@@H]3[C@@]4(C)C/C(=C/c5cccnc5)C(=O)C(C)(C)[C@@H]4CC[C@@]3(C)[C@]1(C)CC2`, the growth is -98.9% (active).

`C#CCC(C)(O)/C=C/C1=C(C)CCCC1(C)C` (stereo not given): the growth was 98.4%. The same measure for `COC(=O)[C@]12CC[C@@H](C(C)=O)[C@@H]1[C@H]1CC[C@@H]3[C@@]4(C)C/C(=C/c5cccnc5)C(=O)C(C)(C)[C@@H]4CC[C@@]3(C)[C@]1(C)CC2`: 39.8%; for `COc1ccc(NC(=O)c2ccc3c(c2)nc(-c2cc4ccccc4[nH]c2=O)n3-c2cc(C(C)(C)C)[nH]n2)cc1`: 84%. The same measure for `CN(CSc1ccc(Cl)cc1)c1ccc(CSc2ccc(Cl)cc2)cc1`: 70.9%; for `COc1ccc2nc(-c3c(-c4ccccc4)nc4ncccn34)[nH]c2c1`: 95.6%.

With `N#C/C(=C\c1ccc(-c2ccc(Br)cc2)o1)c1nc(-c2cccs2)cs1`, the growth is 99.6%. For the molecule `O=S(=O)(NCCNc1cc(-c2cn(-c3ccccc3)nc2-c2cccc(O)c2)ccn1)c1cccc(F)c1`, the growth was 26.9%.
